# Assay results: the OligoGym collection
# Target: KRTAP5-8
# Test: pooled miR-30 sensor sort-seq; sequence = guide strand
# Conditions: shRNA
# Also: reference of the scale not given here.
row,Sequence,sensor-assay potency score (higher = more potent)
1,TGAGGAGCAACAGCAGGGCTTA,-1.48
2,AGCCTGAGGAGCAACAGCAGGG,-1.24
3,ATGGGCACACAGCAGCTAGAGC,-1.84

# Target: KRTAP5-9
# Test: as above
# Conditions: shRNA
row,Sequence,sensor-assay potency score (higher = more potent)
1,AGTCACAGCCTCCACAGCTGGA,-1.85
2,TGGAACACAGCAGCACACGGGC,-1.32
3,CACACAGGGACACAGCATCTGG,-1.57
4,TGAGGATGAGCAGCAGGGCTTG,-1.74
5,TAGACGGGTGCACAGCAGCTGG,-1.34
6,TGAAGAGCAACAGCAGGGCTTG,-0.909
7,TAGAGCAGGAACAGGCTGGAAC,-1.08
8,TTGCCACAGCTAGAGCAGGAAC,-1.67
9,TCACAGCCTCCACAGCTGGAGC,-1.62
10,TTGCAGCAGTAGACGGGTGCAC,-0.372
11,AGCTAGAGCAGGAACAGGCTGG,-1.04
12,TAGGGCTTGCAGCAGCTGCACT,-1.29

# Target: KRTAP6-3
# Test: as above
# Conditions: shRNA
row,Sequence,sensor-assay potency score (higher = more potent)
1,TGTAGTTTCTGTAGTAGCTGCC,0.749
2,TCTGTAGCCACAGCCACAGAAG,-1.55
3,TTTCTGTAGTAGCTGCCACACA,-1.22
4,ACAGCCATAGCCACAGTCCAGG,-1.73
5,TAGTTTCTGTAGTAGCTGCCAC,-0.443
6,TTCTGTAGTAGCTGCCACACAT,-0.0154
7,ATAGCCATGGCCACCATTGTAG,-1.31
8,ATTGTAGTTTCTGTAGTAGCTG,-0.231
9,TCTGTAGTAGCTGCCACACATG,-1.43
10,TTGTAGTTTCTGTAGTAGCTGC,-0.198
11,TAGCCACAGCCACAGAAGGAGC,-1.94
12,TAGTAGCTGCCACACATGGTGT,-1.17

# Target: KRTAP8-1
# Test: as above
# Conditions: shRNA
row,Sequence,sensor-assay potency score (higher = more potent)
1,ACAGCCAACGCTATATCCCAGC,-1.47
2,TAGCCGAAAGCCCCACAGCCGT,-1.72
3,TATATCCCAGCGGGTAGCCATA,-1.94
4,TTGGAAAGCAGTGTCTCTGAGG,-0.482
5,ATCCTGGGAAGACAGCCCCGGG,-1.89
6,TGTAGCCATAGCCGAAGCCATA,-1.87
7,TAGCATCCTGGGAAGACAGCCC,-0.588
8,AGCCGTTGTAGCCATAGCCGAA,-1.46
9,TTGTAGCCATAGCCGAAGCCAT,-1.41
10,TGCTGCCATAGCCACAGCCAAC,-2.12
11,TGCCCCAGTAGCATCCTGGGAA,-0.828
12,TAGGTGCTGCCATAGCCACAGC,-1.53
